Results as given in PubChem BioAssay (Tox21).
Several values for one entry are separate records, joined by “and”; a condition that tells them apart may be missing. Equal values may be shown once. Values without a mark were called inactive. Inconclusive results are not listed. A call without a number means that no potency is given here. Activity calls are given as the source filed them. Unless noted, calls follow the shape of the dose curve; as a rule, active = well fitted curve in the direction sought with a large enough effect in the repeat runs; inconclusive = weak or mixed curves; inactive = no such curve, though single readings can be large; an effect the other way counts as inactive or inconclusive.

Tests used:
[1] = qHTS assay to identify small molecule agonists of the estrogen receptor alpha (ER-alpha) signaling pathway in the presence of an antagonist - cell viability counter screen (AID 1259386);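 also: cells exposed to compounds for 22 h at 37 °C before the viability read; nearly all actives have a fitted effect of over 30% in size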; also: potency is read from the fitted curve at half-maximal effect
Outline: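 Viability counter screen using VM7Luc4E2 (full-length ER-alpha, four ERE-luciferase). The cells were treated with compounds alongside ICI-182,780 10.0nM for 22hr, and live-cell protease fluorescence was quantified with CellTiter-Fluor.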

[2] = molecular target: Progesterone receptor (Homo sapiens) (UniProt P06401); assay: qHTS assay to identify small molecule agonists of the progesterone receptor (PR) signaling pathway (AID 1346784; calls by dose curve; also: nearly all actives have a fitted effect of over 30% in size; also: potency is read from the fitted curve at half-maximal effect)
Outline: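 Fluorescence from LiveBLAzer B/G FRET substrate cleavage (2 hr, RT) reported PR activation in PR-UAS-bla HEK 293T cells treated 16 hr at 37C/5% CO2 with compounds; medium contained 2% charcoal-stripped FBS.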

[3] = molecular target: Progesterone receptor (Homo sapiens) (UniProt P06401); assay: qHTS assay to identify small molecule antagonists of the progesterone receptor (PR) signaling pathway (AID 1346795; active = well fitted inhibition curve with a large enough effect in the signal ratio in the repeat runs, not every such curve was filed as active; the % refers to the signal ratio; also: potency is read from the fitted curve at half-maximal effect)
Outline: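 Fluorescence intensity measured 2 hr after adding beta-lactamase FRET substrate to PR-UAS-bla HEK293T cells that had been co-treated 16 hr with compound and 1 nM R5020 (final concentration) in 2% charcoal-stripped FBS.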

[4] = qHTS assay to identify small molecule agonists of the progesterone receptor (PR) signaling pathway - cell viability counter screen (AID 1346799; calls by dose curve; also: nearly all actives have a fitted effect of over 45% in size; also: potency is read from the fitted curve at half-maximal effect)
Outline: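 In parallel with the beta-lactamase readout, cytotoxicity toward PR-UAS-bla HEK293T cells was measured by CellTiter-Glo luminescence following 16 hr compound incubation in 2% charcoal-stripped FBS medium.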

[5] = qHTS assay to identify small molecule antagonists of the TGF-beta/Smad signaling pathway - cell viability counter screen (AID 1346824); also: nearly all actives have a fitted effect of over 50% in size; also: potency is read from the fitted curve at half-maximal effect
Outline: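 SBE-bla HEK 293T cells were plated overnight at 37 C, then given compounds in DMSO plus TGF-beta1 (added as 0.25 ng/mL solution) for 5 hr. After the bla read, CellTiter-Glo was added to the same wells and luminescence read after 30 min at room temperature.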

[6] = qHTS assay to identify small molecule agonists of the TGF-beta/Smad signaling pathway - cell viability counter screen (AID 1346829); also: nearly all actives have a fitted effect of over 45% in size; also: potency is read from the fitted curve at half-maximal effect
Outline: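 SBE-bla HEK 293T cells plated overnight, compound exposure 5 hr at 37 C. Viability read in the same wells by CellTiter-Glo luminescence after 30 min at room temperature, following the beta-lactamase read.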

[7] = qHTS assay to identify small molecule agonists of the TGF-beta/Smad signaling pathway (AID 1346859; active = well fitted activation curve with a large enough effect in the signal ratio in the repeat runs, not every such curve was filed as active; the % refers to the signal ratio; also: series mostly up to about 77 µM)
Outline: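 After overnight seeding, SBE-bla HEK 293T cells are dosed with compounds in DMSO and kept 5 hr at 37 C, 5% CO2. LiveBLAzer-type FRET substrate is then applied for 2 hr at room temperature.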

[8] = molecular target: Thyrotropin-releasing hormone receptor (Homo sapiens) (UniProt P34981); assay: qHTS assay to identify small molecule antagonists of the thyrotropin-releasing hormone receptor (TRHR) signaling pathway (AID 1346877; active = well fitted inhibition curve with a large enough effect in the repeat runs, not every such curve was filed as active; also: series mostly up to about 51 µM)
Outline: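 Following an 18 h incubation at 37 °C and a 2 h calcium dye load, TRHR-HEK293 cells were exposed to compound (5 min, room temperature) and challenged with TRH, 1 nM final.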

[9] = molecular target: Thyrotropin-releasing hormone receptor (Homo sapiens) (UniProt P34981); assay: qHTS assay to identify small molecule agonists of the thyrotropin-releasing hormone receptor (TRHR) signaling pathway (AID 1346891; calls by dose curve;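 also: HEK293 cells expressing TRHR with calcium dye readout; series mostly up to about 58 µM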)
Outline: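 Compounds were tested as agonists at 15 concentrations, in triplicate, on TRHR-Hek293 cells; calcium-sensitive dye fluorescence was recorded for 3 min following addition.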

[10] = qHTS assay to identify small molecule antagonists of the progesterone receptor (PR) signaling pathway - cell viability counter screen (AID 1346798); also: nearly all actives have a fitted effect of over 50% in size; also: potency is read from the fitted curve at half-maximal effect
Outline: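 CellTiter-Glo luminescence; PR-UAS-bla HEK293T, 3,000 cells/well; compound + R5020, 16 hr, 37C/5% CO2; 30 min RT before read.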

Chain of Progesterone receptor (Homo sapiens) (P06401 whole entry, looked up): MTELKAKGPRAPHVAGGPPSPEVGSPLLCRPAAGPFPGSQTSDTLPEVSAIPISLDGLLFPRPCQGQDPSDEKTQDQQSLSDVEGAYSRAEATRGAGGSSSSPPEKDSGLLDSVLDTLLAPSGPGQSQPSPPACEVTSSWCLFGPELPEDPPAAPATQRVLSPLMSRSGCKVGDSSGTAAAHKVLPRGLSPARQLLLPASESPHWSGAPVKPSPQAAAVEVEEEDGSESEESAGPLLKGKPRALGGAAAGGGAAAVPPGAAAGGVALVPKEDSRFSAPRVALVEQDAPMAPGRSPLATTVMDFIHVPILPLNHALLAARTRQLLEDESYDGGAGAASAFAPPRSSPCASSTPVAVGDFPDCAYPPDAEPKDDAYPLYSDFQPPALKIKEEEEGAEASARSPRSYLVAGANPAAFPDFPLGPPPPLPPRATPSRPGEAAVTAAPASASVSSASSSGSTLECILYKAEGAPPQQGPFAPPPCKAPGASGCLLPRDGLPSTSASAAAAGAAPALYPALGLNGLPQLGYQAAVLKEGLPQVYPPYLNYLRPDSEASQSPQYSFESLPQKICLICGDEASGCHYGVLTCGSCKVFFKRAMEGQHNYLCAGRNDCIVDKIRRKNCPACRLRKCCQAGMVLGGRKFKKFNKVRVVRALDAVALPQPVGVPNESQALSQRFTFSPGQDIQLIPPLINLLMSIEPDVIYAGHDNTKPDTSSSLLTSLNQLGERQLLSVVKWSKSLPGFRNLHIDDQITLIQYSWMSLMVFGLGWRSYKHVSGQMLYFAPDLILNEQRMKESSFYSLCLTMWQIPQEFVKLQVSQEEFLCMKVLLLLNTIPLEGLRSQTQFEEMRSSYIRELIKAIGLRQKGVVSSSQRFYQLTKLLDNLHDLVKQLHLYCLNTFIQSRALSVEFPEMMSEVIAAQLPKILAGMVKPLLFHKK
Chain of Thyrotropin-releasing hormone receptor (Homo sapiens) (P34981 whole entry, looked up): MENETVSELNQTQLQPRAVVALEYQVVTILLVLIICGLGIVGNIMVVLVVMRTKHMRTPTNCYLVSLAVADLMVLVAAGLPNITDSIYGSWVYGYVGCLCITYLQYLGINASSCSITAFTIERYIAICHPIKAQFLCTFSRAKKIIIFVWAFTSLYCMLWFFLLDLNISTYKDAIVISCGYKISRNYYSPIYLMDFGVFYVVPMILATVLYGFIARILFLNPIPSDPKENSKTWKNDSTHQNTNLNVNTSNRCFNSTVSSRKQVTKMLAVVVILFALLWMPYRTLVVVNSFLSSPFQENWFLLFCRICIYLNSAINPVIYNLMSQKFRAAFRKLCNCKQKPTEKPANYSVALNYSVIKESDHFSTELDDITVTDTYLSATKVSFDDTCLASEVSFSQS

SMILES: CCC(N)(CO)CO
- Potency [1]: inactive
- Potency [2]: inactive
- Potency [3]: inactive
- Potency [4]: inactive
- Potency [5]: inactive
- Potency [6]: inactive
- Potency [7]: inactive
- Potency [8]: inactive
- Potency [9]: inactive

SMILES: Cc1cccc(S(=O)(=O)O)c1C
- Potency [1]: inactive
- Potency [2]: inactive
- Potency [3]: inactive
- Potency [10]: inactive
- Potency [5]: inactive
- Potency [6]: inactive
- Potency [7]: inactive
- Potency [8]: inactive
- Potency [9]: inactive

SMILES: CNC(=O)c1ccccc1
- Potency [1]: inactive
- Potency [2]: inactive
- Potency [3]: inactive
- Potency [4]: inactive
- Potency [5]: inactive
- Potency [7]: inactive
- Potency [8]: inactive
- Potency [9]: inactive

SMILES: CCCCCOc1ccccc1/C(=C\SC)n1ccnc1
- Potency [1]: inactive
- Potency [2]: inactive
- Potency [3]: 3.76 µM (active)
- Potency [10]: 5.31 µM (active)
- Potency [5]: inactive
- Potency [7]: inactive
- Potency [8]: inactive
- Potency [9]: inactive

SMILES: Cc1c(C)c2c(c(C)c1O)CCC(C)(COc1ccc(CC3SC(=O)NC3=O)cc1)O2 (stereo unspecified)
- Potency [1]: inactive
- Potency [2]: inactive
- Potency [3]: 18.8 µM (active)
- Potency [5]: inactive
- Potency [6]: inactive
- Potency [7]: inactive
- Potency [8]: inactive
- Potency [9]: inactive

SMILES: Clc1ccc(C(Cn2ccnc2)OCc2ccc(Sc3ccccc3)cc2)c(Cl)c1 (stereo unspecified)
- Potency [1]: inactive
- Potency [2]: inactive
- Potency [3]: 29.8 µM (active)
- Potency [4]: inactive
- Potency [5]: inactive
- Potency [6]: inactive
- Potency [7]: inactive
- Potency [8]: inactive
- Potency [9]: inactive

SMILES: CCc1oc2ccccc2c1C(=O)c1cc(Br)c(O)c(Br)c1
- Potency [1]: inactive
- Potency [2]: inactive
- Potency [3]: 23.7 µM (active)
- Potency [5]: inactive
- Potency [6]: inactive
- Potency [7]: inactive
- Potency [8]: inactive
- Potency [9]: inactive

SMILES: O=C(NO)C1(NS(=O)(=O)c2ccc(Oc3ccc(F)cc3)cc2)CCOCC1
- Potency [1]: inactive
- Potency [2]: inactive
- Potency [3]: inactive
- Potency [5]: inactive
- Potency [6]: inactive
- Potency [7]: inactive
- Potency [8]: inactive
- Potency [9]: inactive

SMILES: Oc1ccc2c(c1)-c1ccccc1C2
- Potency [1]: inactive
- Potency [2]: inactive
- Potency [3]: 17.2 µM (active)
- Potency [10]: inactive
- Potency [5]: inactive
- Potency [6]: inactive
- Potency [7]: inactive
- Potency [8]: inactive
- Potency [9]: inactive

SMILES: CC(=O)SC[C@@H](Cc1ccccc1)C(=O)NCC(=O)OCc1ccccc1
- Potency [1]: inactive
- Potency [2]: inactive
- Potency [3]: inactive
- Potency [4]: inactive
- Potency [5]: inactive
- Potency [6]: inactive
- Potency [7]: inactive

SMILES: Nc1ccc2cc(S(=O)(=O)O)cc(O)c2c1N=Nc1ccccc1C(F)(F)F
- Potency [1]: 48.6 µM (active)
- Potency [2]: inactive
- Potency [3]: inactive
- Potency [10]: inactive
- Potency [7]: inactive
- Potency [8]: inactive
- Potency [9]: inactive

SMILES: O=C(Oc1ccccc1)c1ccccc1C(=O)Oc1ccccc1
- Potency [1]: inactive
- Potency [2]: inactive
- Potency [3]: 24.3 µM (active)
- Potency [5]: inactive
- Potency [6]: inactive
- Potency [7]: inactive
- Potency [8]: inactive
- Potency [9]: inactive

SMILES: Cc1cccc(N(C)C(=S)Oc2ccc3c(c2)C2CCC3C2)c1 (stereo unspecified)
- Potency [1]: inactive
- Potency [2]: inactive
- Potency [3]: 15 µM (active)
- Potency [5]: inactive
- Potency [6]: inactive
- Potency [7]: inactive
- Potency [8]: inactive
- Potency [9]: inactive

SMILES: CC(C)=CCOc1ccc(/C=C/C(=O)c2ccc(OCC=C(C)C)cc2OCC(=O)O)cc1
- Potency [1]: inactive
- Potency [2]: inactive
- Potency [3]: 26.6 µM (active)
- Potency [4]: inactive
- Potency [5]: inactive
- Potency [6]: inactive
- Potency [8]: inactive
- Potency [9]: inactive

SMILES: CCCCCCCCCCCCCCCC(=O)OC[C@H](O)[C@H]1OC(=O)C(O)=C1O
- Potency [1]: inactive
- Potency [2]: inactive
- Potency [3]: inactive
- Potency [5]: inactive
- Potency [6]: inactive
- Potency [7]: inactive
- Potency [8]: inactive
- Potency [9]: inactive

SMILES: O=Cc1cc(O)ccc1Br
- Potency [1]: inactive
- Potency [2]: 0.983 µM (active)
- Potency [3]: 55.3 µM (active)
- Potency [5]: inactive
- Potency [6]: inactive
- Potency [7]: inactive

SMILES: Cc1onc(-c2c(Cl)cccc2Cl)c1C(=O)N[C@@H]1C(=O)N2[C@@H]1SC(C)(C)[C@@H]2C(=O)O
- Potency [1]: inactive
- Potency [2]: inactive
- Potency [3]: inactive
- Potency [10]: inactive
- Potency [5]: inactive
- Potency [7]: inactive
- Potency [8]: inactive
- Potency [9]: inactive

SMILES: COC(=O)C1=C(C)NC(C)=C(C(=O)OCCc2ccc(N3CCN(C(c4ccccc4)c4ccccc4)CC3)cc2)C1c1cccc([N+](=O)[O-])c1 (stereo unspecified)
- Potency [1]: inactive
- Potency [2]: inactive
- Potency [3]: inactive
- Potency [10]: inactive
- Potency [5]: inactive
- Potency [7]: inactive

SMILES: CC1=NC(C)OC1C (stereo unspecified)
- Potency [1]: inactive
- Potency [2]: inactive
- Potency [3]: inactive
- Potency [10]: inactive
- Potency [5]: inactive
- Potency [7]: inactive
- Potency [8]: inactive
- Potency [9]: inactive

SMILES: CN(C)CCCOC1(Cc2ccccc2)CCCCCC1
- Potency [1]: inactive
- Potency [2]: inactive
- Potency [3]: inactive
- Potency [5]: inactive
- Potency [6]: inactive
- Potency [7]: inactive
- Potency [8]: inactive
- Potency [9]: inactive

SMILES: O=C1CCCCCN1SSN1CCCCCC1=O
- Potency [1]: inactive
- Potency [2]: inactive
- Potency [3]: inactive
- Potency [10]: inactive
- Potency [7]: inactive
- Potency [8]: inactive
- Potency [9]: inactive

SMILES: CCOC(=O)O[C@]1(C(=O)OCCl)CC[C@H]2[C@@H]3CCC4=CC(=O)C=C[C@]4(C)[C@H]3[C@@H](O)C[C@@]21C
- Potency [1]: inactive
- Potency [2]: 0.188 µM (active)
- Potency [3]: inactive
- Potency [10]: inactive
- Potency [5]: inactive
- Potency [8]: inactive
- Potency [9]: inactive

SMILES: C[n+]1cc2c3c(ccc2c2ccc4cc5c(cc4c21)OCO5)OCO3
- Potency [1]: 13 µM (active)
- activation [2]: -18.8% [at 19 µM]
- Potency [3]: 2.59 µM (active)
- Potency [4]: 3.26 µM (active)
- Potency [5]: 4.65 µM (active)
- Potency [6]: 6.57 µM (active)
- activity, negative = inhibition [8]: 3.07% [at 10.5 µM]
- activation [9]: 2.25% [at 11.8 µM]

SMILES: CC[C@H](c1ccc(O)cc1)[C@@H](CC)c1ccc(O)cc1
- Potency [1]: inactive
- Potency [2]: inactive
- Potency [3]: 7.7 µM (active) and 7.5 µM (active)
- Potency [5]: inactive
- Potency [6]: inactive
- Potency [7]: inactive
